# An excerpt weighted towards active compounds, which were near 17% of everything screened.
# TDP1 cell noCPT – qHTS for Inhibitors of human tyrosyl-DNA phosphodiesterase 1 (TDP1): qHTS in cells in absence of CPT. 15% of 420,000 active. DT40 Tdp1-/- hTDP1 cells, no CPT, ATP luminescence, 48 h. AID 686978, 2013. Potency, µM (series often up to 46.2 µM), without a hit: at the top dose activity change, negative = growth inhibition, actives largely listed as inhibitors; further: on the % scale 0 is the no-effect control and ±100 the full control effect; nearly all actives have a fitted effect of over 55% in size
#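 Seeded 400 DT40-hTDP1 cells/well (vehicle DMSO, no 20 nM CPT); pinned compounds; ≥48 hr at 37 °C; CellTiter-Glo luminescence as viability measure.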
# ClpP mod – qHTS Assay for Activators of ClpP; ATP-dependent Clp protease proteolytic subunit (Bacillus subtilis (strain 168)), P80244; 1.9% of 340,000 active; Potency, µM (top dose mostly 57.5 µM), for inactives: at the top dose activity change, negative = active; purified B. subtilis ClpP, FRET peptide cleavage, 20 min; active means well fitted falling curve with a large enough effect; inconclusive means small, poorly fitted or top-dose-only effect; inactive means no such curve, though single readings can be large or run the other way; further: the source files actives as falling curves though it sought activators and does not explain the sign; nearly all actives have a fitted effect of over 65% in size
# Target sequence (P80244 whole entry, looked up): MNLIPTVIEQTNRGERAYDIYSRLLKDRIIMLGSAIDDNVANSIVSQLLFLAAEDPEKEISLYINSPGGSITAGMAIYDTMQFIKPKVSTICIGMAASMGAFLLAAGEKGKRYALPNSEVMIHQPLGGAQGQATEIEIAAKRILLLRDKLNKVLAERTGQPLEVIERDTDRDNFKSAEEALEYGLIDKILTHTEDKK
#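 FRET quenching reversal measured ClpP activation: 10 microg/mL B. subtilis ClpP at pH 8 with the FRET-FV decapeptide, read at 430 nm after 320 nm excitation. The 20-min minus 0-min signal was scaled between DMSO/no-enzyme wells and ADEP (5.8 microM final).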
# DT40 TDP1 CPT – qHTS for Inhibitors of human tyrosyl-DNA phosphodiesterase 1 (TDP1): qHTS in cells in presence of CPT | chicken DT40 Tdp1-/-;hTDP1 cells + 20 nM CPT, ATP luminescence, 48 h | Potency, µM (doses to about 46.2 µM), without a hit: at the highest dose activity change, negative = growth inhibition, most hits filed as inhibitors | 12% of 420,000 active | AID 686979, 2013; further: on the % scale 0 is the no-effect control and ±100 the full control effect; nearly all actives have a fitted effect of over 55% in size
#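 Chicken DT40 Tdp1-/- cells complemented with human TDP1, 400 cells/well, exposed to compounds plus 20 nM camptothecin for at least 48 h at 37 C; viability read as ATP content by CellTiter-Glo luminescence.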
# TDP1 block – qHTS Assay for Inhibitors of Tyrosyl-DNA Phosphodiesterase (TDP1); Tyrosyl-DNA phosphodiesterase 1 (Homo sapiens), Q9NUW8; recombinant TDP1, AlphaScreen DNA substrate cleavage; Potency, µM (top dose mostly 130 µM), inactives show at the top dose activity change, negative = inhibition, usual class: inhibitors; 0.28% of 350,000 active; AID 485290, 2010; further: on the % scale 0 is the no-effect control and ±100 the full control effect; nearly all actives have a fitted effect of over 40% in size
#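 Compounds were preincubated with Tdp1 (1 nM final) for 15 min at room temperature before substrate (15 nM final) started a 5 min reaction; beads (10 ug/ml final) were then added for 10 min before AlphaScreen detection.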
# Numbers without * were called inactive; ? = inconclusive; . = no result shown; [ ] = dose if it differs, or a comment. Unless noted, the call rests on the fitted dose curve; in most records, active means well fitted curve in the direction sought with a large enough effect; inconclusive means small, poorly fitted or top-dose-only effect, or another doubt; inactive means no such curve, though single readings can be large; an effect the other way counts as inactive or inconclusive. Potency means the concentration at half of the fitted maximal effect.
SMILES,TDP1 cell noCPT,ClpP mod,DT40 TDP1 CPT,TDP1 block
N[C@H](C(=O)O)c1nn[nH]n1,-8.9%,.,-9.8%,10.7%[56.1 µM]
COc1ccc(NC(=O)N[C@H]2C=C[C@@H](CC(=O)NC3CCC3)O[C@@H]2CO)cc1,5.5%,-0.2%,-1.6%,.
COc1ccc(NC(=O)CCN2C(=O)NC3(CCCC3)C2=O)cc1Cl,18.3%,-2.2%,6.8%,-0.3%
COc1ccc(Cl)cc1NC(=O)Cn1c(=O)n(CCCC(=O)NCCc2ccc(OC)c(OC)c2)c(=O)c2ccccc21,8.2µM*,?,14.6µM*,-2.7%
CC1CCN(C(=O)c2ccc([N+](=O)[O-])o2)CC1,-12.9%,.,?,.
COc1ccc(CNCc2ccc3ccccc3c2)c(OC)c1,16.4µM*,-3.6%,16.4µM*,4.6%
COc1ccc(CNc2ncncc2-c2ccccc2Cl)c(OC)c1,-16.7%,.,-2.1%,.
Cc1ccc(Cc2c(-c3cccc(Cl)c3)nc3c4ccccc4ccn23)cc1,?,5.4%,?,.
CCN1/C(=C/c2ccc3cc(C)ccc3[n+]2CC)Sc2ccccc21,0.058µM*,0.0%,0.0651µM*,3.4%
CC(C)(C)C(=O)Nc1sc2c(c1C#N)CCN(Cc1ccccc1)C2,23.1µM*,-20.1%,?,.
O=c1[nH]c(/C(Cl)=C/c2cccc(F)c2)nc2cc(C(F)(F)F)ccc12,23.1µM*,.,?,3.5%
Cc1ccc(-c2cc(C(=O)NCC(c3ccccc3)N(C)C)c3ccccc3n2)o1 (stereo not drawn),?,.,?,0.3%
Cc1ccc([C@H]2C(C#N)=C(N)Oc3cc(C)oc(=O)c32)o1,23.1µM*,.,16.4µM*,-1.3%
Cc1cccc(NC(=O)c2c(O)c3ccccc3n(C)c2=O)c1,14.6µM*,-2.9%,?,.
C[C@@H]1OC(Oc2ccccc2-c2cc(=O)c3c(O)cc(O)c([C@@H]4O[C@H](CO)[C@@H](O)[C@H](O)[C@H]4O)c3o2)[C@H](O)[C@H](O)[C@H]1O (stereo partly drawn),.,.,.,-2.3%
Cc1ccc2c(c1)[nH]c1c(N3CCN(Cc4ccccc4)CC3)ncnc12,4.61µM*,?,5.8µM*,3.1%
OC[C@H]1O[C@@H](c2nc(-c3ccccc3Br)no2)[C@H](O)[C@@H](O)[C@H]1O,1.7%,0.6%,-10.3%,.
C[C@H]1CN=C(Nc2ccccc2)N1CCC1CCCCC1,?,-0.4%,18.4µM*,.
Cc1ccc(C)c(CSc2nc(-c3ccccc3F)nc3c2Cc2c(CO)cnc(C)c2O3)c1,-14.3%,1.2%,-12.4%,0.0%
Cn1c(=O)c2c(nc(C3CC4C5CCC(C5)C4C3)n2C)n(C)c1=O (stereo not drawn),16.4µM*,-2.8%,?,.
CCc1noc(C)c1C(=O)NC1CC(C)(C)Cc2c1cnn2-c1ccccc1 (stereo not drawn),.,.,.,1.2%
CC(=O)OC1CC2CCC1(C)C2(C)C (stereo not drawn),.,.,.,7.5%
Cc1ccc2occ(CC(=O)N(Cc3ccc(Cl)cc3)C3CCS(=O)(=O)C3)c2c1 (stereo not drawn),?,0.2%,?,4.9%
CC[C@]12c3[nH]c4cc(-c5ccco5)ccc4c3CCN1C(=O)[C@@H](CC(=O)NC/C=C(\C)CCC=C(C)C)C[C@@H]2C(=O)N1CCN(C(=O)C2CC2)CC1,?,4.0%,?,4.0%[56.1 µM]
CCc1ccc2[nH]c(=O)c(CN(CCN(C)C)C(=S)NCc3ccco3)cc2c1,?,.,?,11.9%
SMILES,TDP1 cell noCPT,ClpP mod,DT40 TDP1 CPT,TDP1 block
CCCOc1nc(N)c(C#N)c(-c2ccccc2F)c1C#N,?,2.0%,16.4µM*,-1.1%
O=C(NC(CO)Cc1ccc([N+](=O)[O-])cc1)C(Cl)Cl (stereo not drawn),9.2µM*,.,16.4µM*,3.6%
COc1ccccc1CCNC(=O)CNC(=O)Cc1cccc2ccccc12,?,-2.2%,?,1.3%
COc1ccccc1/C=C/C=N/NC(=O)CCn1cnc2ccccc21,10.3µM*,.,16.4µM*,6.8%
c1cc2c3c(cccc3c1)NC1(CCCCCC1)N2,11.6µM*,-28.7%,?,-5.6%
Cc1ccc(NC(=O)COC(=O)/C(=C/c2cccs2)c2cccs2)cc1S(=O)(=O)N(C)C,14.6µM*,-5.7%,16.4µM*,1.9%
COc1cc(CNc2ccc(O)cc2)cc(Br)c1OCc1ccccc1F,?,-3.7%,16.4µM*,-1.8%
COc1cc(NC2CCCCC2O)c2nc(-c3ccc(Cl)cc3)ccc2c1 (stereo not drawn),?,-0.2%,20.6µM*,-1.4%
CCN(CC)c1ccc(N=Cc2cc(Br)ccc2O)cc1,?,-1.8%,16.4µM*,7.9%
COc1ccc(C(CNC(=O)COc2ccc(F)cc2Cl)N2CCCCC2)cc1 (stereo not drawn),20.6µM*,1.4%,23.1µM*,-0.3%
CC(=O)Nc1cccc(-c2ccnc3c2CC(C(=O)NCc2ccc(F)c(F)c2)O3)c1 (stereo not drawn),3.26µM*,-16.8%,3.26µM*,.
CC(Oc1cccc(Cl)c1)C(=O)Nc1ccccc1N1CCCCC1 (stereo not drawn),-8.6%,-4.2%,2.9%,0.8%[0.505 µM]
CCc1ccc(NC(=O)C2CCN(c3nc(-c4ccc(OC)cc4)no3)CC2)cc1,-3.5%,0.0%,-0.2%,5.4%
Cc1nc2c(c(C)c1CCC(=O)Nc1cccc(C(F)(F)F)c1)c(=O)n(C)c(=O)n2C,16.4µM*,-3.5%,?,0.0%
COc1ccc(CCNC(=O)CSC2=Nc3ccccc3C3=NC(CCC(=O)NCc4ccccc4)C(=O)N23)cc1OC (stereo not drawn),2.0%,-11.1%,-22.5%,5.4%
COc1cc(/C=C2\C(=O)ON=C2c2ccccc2)cc(Br)c1O,10.3µM*,.,6.51µM*,.
CCc1nnc(NC(=O)C2CCCN(C(=O)c3ccoc3)C2)s1 (stereo not drawn),0.6%,0.2%,-15.8%,.
CN(C)c1ccc(/C=c2/sc3n(c2=O)NC2(c4ccccc4)N(C)C(=O)N(C)C2(c2ccccc2)N=3)cc1 (stereo not drawn),.,.,.,5.1%
Cc1ccc2nc(Nc3cccc(C(F)(F)F)c3)c3nnnn3c2c1,?,33.5%,?,0.0%

# Screening data as filed in PubChem BioAssay.
